Compounds with a hit are over-represented: about 0.87% of the library has one in this group of screens.
RECQ1 helicase: qHTS Assay for Inhibitors of RecQ-Like Dna Helicase 1 (RECQ1); Potency, µM (top dose mostly 57.3 µM), for the others: top-dose activity, negative = inhibition, actives largely listed as inhibitors; AID 2549, 2010; RECQ1 DNA unwinding, red fluorescence kinetic read; actives 0.54% (n = 240,000); ATP-dependent DNA helicase Q1 (Homo sapiens), P46063;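 further: plate controls were vehicle for no effect and no enzyme for full effect; nearly all actives have a fitted effect of over 30% in size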
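50 nM RECQ1T1 preincubated 15 min with compound in Tris pH 8.0 buffer with MgCl2, DTT, Tween-20 and 2.5 ug/ml poly(dI-dC); started with 200 nM TAMRA/BHQ-2 forked duplex and 2 mM ATP. Unwinding read as fluorescence (525/598 nm), two reads 2 h apart.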
FEN1 inhibitor: qHTS Assay for the Inhibitors of Human Flap endonuclease 1 (FEN1); Potency, µM (doses to about 114 µM), for inactives: at the top dose activity change, negative = inhibition, most hits filed as inhibitors; actives 0.35% (n = 390,000); P39748; Recombinant FEN1 flap cleavage, fluorescence, 15 min; further: nearly all actives have a fitted effect of over 65% in size
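Potency values derive from four-parameter Hill fits of normalized qHTS data. The reaction used 10 nM FEN1 preincubated 15 min at room temperature with compound, then 50 nM DNA substrate, read at 0 and 15 min.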
WRN helicase inh: qHTS for Inhibitors of WRN Helicase; Potency, µM (titrated, usually from 114 µM), for the others: at the highest dose activity change, negative = inhibition, most hits filed as inhibitors; WRN helicase unwinding, fluorescent forked duplex, kinetic; Bifunctional 3'-5' exonuclease/ATP-dependent helicase WRN (Homo sapiens), Q14191; actives 0.46% (n = 360,000); further: nearly all actives have a fitted effect of over 55% in size
Target sequence (Q14191 whole entry, looked up): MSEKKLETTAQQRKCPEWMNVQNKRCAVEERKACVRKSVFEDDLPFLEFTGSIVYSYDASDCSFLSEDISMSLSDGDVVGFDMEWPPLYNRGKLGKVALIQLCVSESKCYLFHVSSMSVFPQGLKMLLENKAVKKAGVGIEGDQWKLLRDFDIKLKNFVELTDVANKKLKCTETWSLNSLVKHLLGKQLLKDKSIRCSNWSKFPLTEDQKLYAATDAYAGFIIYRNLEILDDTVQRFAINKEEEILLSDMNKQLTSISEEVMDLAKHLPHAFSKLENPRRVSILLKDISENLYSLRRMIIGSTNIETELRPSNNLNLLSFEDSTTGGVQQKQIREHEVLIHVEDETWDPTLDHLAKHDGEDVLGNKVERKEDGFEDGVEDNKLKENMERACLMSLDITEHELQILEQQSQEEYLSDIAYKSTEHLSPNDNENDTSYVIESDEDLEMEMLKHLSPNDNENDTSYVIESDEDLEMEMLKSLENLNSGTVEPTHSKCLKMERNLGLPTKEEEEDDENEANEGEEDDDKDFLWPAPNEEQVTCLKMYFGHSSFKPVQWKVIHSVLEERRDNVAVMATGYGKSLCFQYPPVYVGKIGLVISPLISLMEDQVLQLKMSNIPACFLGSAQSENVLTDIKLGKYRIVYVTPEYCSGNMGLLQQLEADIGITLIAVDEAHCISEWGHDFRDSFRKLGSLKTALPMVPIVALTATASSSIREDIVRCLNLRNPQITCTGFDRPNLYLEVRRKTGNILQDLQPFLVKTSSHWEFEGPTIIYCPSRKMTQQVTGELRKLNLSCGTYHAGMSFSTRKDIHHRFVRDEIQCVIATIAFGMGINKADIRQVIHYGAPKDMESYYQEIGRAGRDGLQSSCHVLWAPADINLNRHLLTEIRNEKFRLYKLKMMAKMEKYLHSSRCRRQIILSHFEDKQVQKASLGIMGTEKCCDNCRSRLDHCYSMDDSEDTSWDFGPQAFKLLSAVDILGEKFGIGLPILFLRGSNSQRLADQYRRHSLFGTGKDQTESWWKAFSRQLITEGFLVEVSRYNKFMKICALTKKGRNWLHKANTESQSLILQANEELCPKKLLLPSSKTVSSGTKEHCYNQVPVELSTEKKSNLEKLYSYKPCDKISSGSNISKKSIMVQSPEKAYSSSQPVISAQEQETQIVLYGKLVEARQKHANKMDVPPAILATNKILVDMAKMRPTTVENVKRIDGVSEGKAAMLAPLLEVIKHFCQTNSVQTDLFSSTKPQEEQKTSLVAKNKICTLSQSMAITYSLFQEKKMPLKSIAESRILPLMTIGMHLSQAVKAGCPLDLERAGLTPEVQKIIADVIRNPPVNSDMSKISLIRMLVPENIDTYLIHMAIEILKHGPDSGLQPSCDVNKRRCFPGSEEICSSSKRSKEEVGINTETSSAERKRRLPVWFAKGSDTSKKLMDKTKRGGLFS
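Kinetic red-fluorescence monitoring (525/598 nm) tracks WRN helicase activity after 100 nM fluorophore-quencher forked duplex and 2 mM ATP are added to 20 nM enzyme pretreated 15 min at room temperature with compound.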
BLM inh-1: qHTS Assay for Inhibitors of Bloom's syndrome helicase (BLM). actives 0.2% (n = 350,000). RecQ-like DNA helicase BLM (Homo sapiens), P54132. Potency, µM (top dose mostly 56.1 µM), for inactives: at the highest dose activity change, negative = inhibition, actives largely listed as inhibitors. recombinant BLM DNA unwinding, fluorescence dequenching;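 further: plate controls were vehicle for no effect and no enzyme for full effect; nearly all actives have a fitted effect of over 35% in size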
APEX1 inh: qHTS Assay for Inhibitors of the Human Apurinic/apyrimidinic Endonuclease 1 (APE1); DNA repair nuclease/redox regulator APEX1 (Homo sapiens), P27695; recombinant APE1, TAMRA/BHQ-2 abasic DNA cleavage fluorescence; Potency, µM (top dose mostly 65.8 µM), without a hit: at the highest dose activity change, negative = inhibition, usual class: inhibitors; actives 0.35% (n = 350,000);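 further: plate controls were vehicle for no effect and reference inhibitor for full effect; nearly all actives have a fitted effect of over 55% in size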
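Compound pre-exposure to 0.75 nM APE1, 15 min at ambient temperature. Reaction initiated with 50 nM TAMRA/BHQ-2 THF substrate, read immediately in kinetic mode, 525 nm excitation, 598 nm emission.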
BLM inh-2: qHTS Confirmation Assay for Inhibitors of Bloom's syndrome helicase (BLM); shares compounds with BLM inh-1; BLM DNA unwinding, fluorescence quenching, biochemical; Potency, µM, for the others: max response, negative = inhibition, hits mostly inhibitors; actives 40% (n = 220); AID 2585, 2010;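 further: strand separation dequenches TAMRA so unwinding raises red fluorescence; series mostly up to about 69 µM; nearly all actives have a fitted effect of over 45% in size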
Active calls of the source: *; i = inactive; ? = inconclusive; / = not tested or not shown; ! = a repeat was not active; [ ] = dose if it differs, or a comment. The call rests on the fitted dose curve; in most records, active means well fitted curve in the direction sought with a large enough effect; inconclusive means small, poorly fitted or top-dose-only effect, or another doubt; inactive means no such curve, though single readings can be large; an effect the other way counts as inactive or inconclusive. Unless noted, on the % scale 0 is the no-effect control and ±100 the full control effect; potency means the concentration at half of the fitted maximal effect.

SMILES | RECQ1 helicase | FEN1 inhibitor | WRN helicase inh | BLM inh-1 | APEX1 inh | BLM inh-2
Cc1cccc(N2CCN(C(=O)CN3C(=O)COc4ccc(S(=O)(=O)N5CCCCCC5)cc43)CC2)c1C | / | -5.6% | / | -12.9% | / | /
O=C(O)c1ccc(CSc2nnc(-c3cccc(S(=O)(=O)NC4CCCC4)c3)n2-c2ccc(F)cc2)cc1 | / | / | / | / | 61.4% | /
COc1ccc2nc(N3C(=O)CNC3=S)sc2c1 | -0.9% | -4.6% | -6.8% | -0.2% | 0.2% | /
CCC(C)n1c(NC(=O)c2ccccc2)c(C#N)c2nc3ccccc3nc21 (centres undefined) | -13.4% | ? | -26.2% | 10µM* | -3.6% | ?
COc1ccc2nc3cccc(OC)c3nc2c1 | 0.6% | ? | 0.4%[11.6 µM] | 3.55µM* | ? | 9.9%
Cc1cc(=O)cc2oc3cc(N)c(-c4c(C)cc(O)cc4O)c(C)c3nc1-2 | -8.4% | / | / | 15.8µM* | ? | 20.4µM*
COc1ccc(-c2nn(C)c3sc(C(=O)NCc4ccco4)cc23)cc1OC | -17.8% | 16.4% | -16.8% | 0.4% | 4.8% | /
COc1ccc(-c2nc3ccccc3nc2-c2ccccc2)cc1OC | / | -13.9% | -29.8% | -7.3% | 15.0% | /
S=C(Nc1cccc(Cl)c1)Nc1cccc2cnccc12 | -0.1% | ? | ? | 3.98µM* | -0.3% | ?
CCSc1ccc(-c2cc(NC=O)c3ncc(-c4cc(OC)c(OC)c(OC)c4)n3c2)cc1 | / | / | -10.8% | / | / | /
O=C(CNC(=O)/C=C/c1ccco1)N=Nc1c(O)[nH]c2ccccc12 | / | -3.1% | 0.3% | 20µM* | 8.44µM* | 20.4µM*
Nc1c(C=C2C=CC(=O)C=C2)c(=O)nc2sc(CC(=O)N3CCCCC3)nn12 | / | -26.4% | -8.5% | -0.8% | 65.0% | /
CCn1cc(/C=N/NC(=O)COc2cccc3cccnc23)c2ccccc21 | -17.6% | -14.1% | ? | -4.1% | -5.9% | /
c1csc(CNc2ncnc3ccc(-c4ccc5c(c4)OCO5)cc23)c1 | ? | ? | / | -6.3% | -6.1% | /
Oc1ccc(N=Cc2ccc(OCc3ccccc3)cc2)cc1 | ? | ? | -18.7% | 31.6µM* | ? | -8.5%
O=C(COC(=O)c1c2c(nc3ccccc13)/C(=C/c1ccco1)CC2)NC1CCCC1 | ? | -16.9% | 31.6µM* | 8.91µM* | ? | ?
CCn1c(SCC(N)=O)nc2sc3c(c2c1=O)CCN(C)C3 | 7.1% | 3.7% | 12.2% | 0.708µM* | 4.8% | 10.1%
Cc1cnc2ccc(I)cc2c1/C=C/c1ccc(N(C)C)cc1 | / | -30.4% | / | / | / | /
CN(C)c1cc(Cl)c2nonc2c1N | 28.2µM* | ? | -1.7%[11.6 µM] | 35.5µM* | ? | ?
O=C1OC(Nc2cc(Br)cc3cccnc23)c2ccccc21 (centres undefined) | i | 0.6% | 3.5% | 22.4µM* | 0.5% | -4.5%
CCCCN(CC)CCNC(=O)c1cc2c(=O)n(C)c3ccccc3c2s1 | / | ? | 27.2% | 75.8% | -11.4% | /
CCC(=O)Nc1c(C#N)c2nc3ccccc3nc2n1-c1ccc(C)cc1 | / | -10.1% | 8.5% | / | / | /
Cc1ccc2nccnc2c1 | / | -6.1% | / | / | / | /
COc1ccc(OCCOc2ccccc2[N+](=O)[O-])cc1 | -2.6% | -17.6% | -0.7% | -6.9% | -1.9% | /
CCCc1nc2ccccc2c(=O)n1-c1ccc(C(=O)OCC)cc1 | 7.8% | 6.6% | 4.6% | 7.94µM* | -3.0% | -5.9%
SMILES | RECQ1 helicase | FEN1 inhibitor | WRN helicase inh | BLM inh-1 | APEX1 inh | BLM inh-2
COc1ccc(N(C)C(=O)CCn2cnc3onc(-c4ccc(F)cc4)c3c2=O)c(OC)c1 | / | -20.3% | / | -4.5% | / | /
O=c1[nH]c2cc3c(cc2cc1CN(Cc1ccccc1)Cc1nnnn1Cc1ccco1)OCCO3 | ? | -18.6% | ? | -26.6% | -8.0% | /
CC(C)(C)n1ncc2c(=O)n(Cc3cc(C(F)(F)F)ccc3Cl)cnc21 | / | -25.6% | / | / | 1.2% | /
CN1CCN(c2ncnc3ccc(-c4ccc5c(c4)OCO5)cc23)CC1 | -3.7% | / | / | 143.8% | -0.4% | /
Cc1ccc(-c2csc3ncnc(Sc4nnnn4-c4ccccc4)c23)cc1 | / | -16.9% | / | / | / | /
O=C1Nc2ccc(I)cc2/C1=C/c1cc(Br)c(O)c(Br)c1 | 25.1µM*! | ? | / | ? | 0.1% | 96.1µM*
CCCCC[n+]1cccc2c3ccccc3ccc21 | 63.4% | -12.2% | -6.9% | 0.6% | ? | /
CC(C)[C@@H](CC(=O)N[C@@H]1CCCC[C@H]1C(=O)N[C@H](CC(=O)N[C@@H](CCC(=O)O)CC(=O)O)Cc1c[nH]c2ccccc12)NC(=O)C[C@H](Cc1c[nH]c2ccccc12)NC(=O)[C@@H]1CCCC[C@H]1N | -8.9% | / | / | 1.3% | -0.1% | /
Oc1ccc(CN2CCC(Cc3ccccc3)CC2)c2cccnc12 | -7.8% | ? | 3.1% | 8.91µM* | 5.4% | 18.2µM*
O=C(O)CSc1cc(C(=O)c2cc(F)ccc2O)cn2c(=O)c3c(-c4ccccc4)csc3nc12 | -26.4% | ? | -24.9% | 25.1µM* | -6.0% | ?
O=C(OCC(=O)N1CCN(C(=O)c2ccco2)CC1)c1cc(-c2ccco2)nc2ccccc12 | 12.6µM* | ? | 50.1µM* | 8.91µM* | 15.8µM* | ?
O=C(COC(=O)C1(c2ccc(F)cc2)CCCC1)NCc1ccco1 | ? | -5.7% | -17.6% | 22.4µM* | -10.3% | -10.8%
Cc1ccccc1NC1=C/C(=N\S(=O)(=O)c2ccc(C(=O)O)cc2)c2ccccc2C1=O | / | 50.1µM* | -34.3%[57.1 µM] | 7.08µM* | -7.9% | 11.5µM*
CN1CCc2c(sc(NC(=O)c3cc4cc([N+](=O)[O-])ccc4s3)c2C(N)=O)C1 | ? | / | / | 28.2µM* | -2.7% | 28.9µM*
CC1CN(C(=O)N2CCC(C(=O)N3CCN(c4ccccc4)CC3)CC2)c2cc(Cl)ccc2O1 (centres undefined) | / | -10.1% | / | -6.0% | / | /
CCC(Sc1nc2ccsc2c(=O)n1Cc1ccc(C(=O)O)cc1)C(=O)Nc1cc(Cl)ccc1C (centres undefined) | / | / | 4.4% | / | / | /
CNc1nc(N)c([N+](=O)[O-])c(NC2CCCCC2)n1 | / | 8.3% | 5.1% | -3.8% | 10.3% | /
COc1ccc(-c2csc(NC(=O)CSc3nc(C)nc4sc(C(=O)O)c(C)c34)n2)cc1 | -18.2% | ? | ? | 31.6µM* | -1.8% | 32.4µM*
Nc1c(C(=O)NCC2CCCO2)sc2nc3c(c(-c4ccco4)c12)CC/C3=C\c1ccco1 (centres undefined) | 2.51µM* | 3.16µM* | 2.82µM* | 5.01µM* | 2µM* | ?
Cc1cc(OCC(=O)Nc2cc(-c3nc4ncccc4o3)ccc2C)ccc1Cl | / | -7.9% | / | 28.2µM* | / | ?

Screens: PubChem BioAssay, National Center for Advancing Translational Sciences (NCATS)
